In the library only some 2.1% were active in any assay of this set; here they are far more common.
TPT1 inhibitor: Candida albicans TPT1 enzyme inhibitors, primary screen, biochemical, fluorescence polarization. tRNA 2'-phosphotransferase TPT1 (Candida albicans SC5314). recombinant caTPT1, FP RNA substrate dephosphorylation. inhibition, % at 5 µM. 0.81% of 300,000 active. AID 1962, 2009;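 active means inhibition above the mean of all tested compounds plus 3 SD, set per screening campaign, cut at about 24% in these data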
Myeloid diff MLP: induction of myeloid progenitor differentiation, primary screen, cell-based, flow cytometry, MLPCN library; ER-HoxA9 myeloid progenitors, lysozyme-GFP differentiation; calls only at 10 µM; 1% of 360,000 active; AID 624256, 2012;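 active means normalized GFP-positive differentiation at or above the plate's own cutoff, the solvent-only control mean plus 3 SD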;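 further: cells exposed to compound for four days before flow analysis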
Rpn11 inh: Rpn11 (PSMD14) deubiquitinase inhibitors, primary screen, biochemical, fluorescence polarization, uHTS | 26S proteasome non-ATPase regulatory subunit 14 (Homo sapiens), O00487 | human 26S proteasome, Ub4-pepOG fluorescence polarization; 20S core pre-blocked with epoxomicin | inhibition, % at 20 µM | 0.59% of 360,000 active | AID 588493, 2011;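 active means inhibition at 20 µM, scaled to each plate's controls, above about 33%, limit read from the data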
Target sequence (O00487 whole entry, looked up): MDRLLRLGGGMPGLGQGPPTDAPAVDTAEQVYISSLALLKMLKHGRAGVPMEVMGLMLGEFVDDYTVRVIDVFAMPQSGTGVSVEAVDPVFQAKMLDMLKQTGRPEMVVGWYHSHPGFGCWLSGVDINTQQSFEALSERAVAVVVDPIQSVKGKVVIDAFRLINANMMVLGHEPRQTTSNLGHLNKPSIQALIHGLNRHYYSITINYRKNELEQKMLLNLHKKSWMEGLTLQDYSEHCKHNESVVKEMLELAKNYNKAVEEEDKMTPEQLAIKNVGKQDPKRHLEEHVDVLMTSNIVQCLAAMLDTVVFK
HNF4A DNA FP: change in binding of human HNF4A to DNA, primary screen, biochemical, fluorescence polarization, FITC-DNA; Hepatocyte nuclear factor 4-alpha (Homo sapiens), P41235; 1 h; activity change, % at 10 µM; 0.3% of 360,000 active; AID 1224865, 2016; in the data active means activity change above about 30%, passing the limit was not always enough
Myeloid diff CP1: inducers of myeloid progenitor differentiation, confirmation, cell-based, GFP/Mac1 flow cytometry, cherry pick 01. shares compounds with Myeloid diff MLP. ER-HoxA9 myeloid progenitors, GFP/Mac1 double-positive flow. calls only. 2% of 2,300 active;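 active means share of green or green-and-red cells above 9 and 9% in run 1 or 4 and 3% in run 2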
GFP autofluor: compound fluorescence in myeloid differentiation counter-screen; shares compounds with Myeloid diff MLP; ER-HoxA9 myeloid progenitors, no estrogen, GFP autofluorescence flow cytometry; vehicle wells 0%, positive control 100%; fluorescence response, % (concentration not given with the values); 7.4% of 2,300 active;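 active means over 5% cells positive for green fluorescent reporter, or over 2% positive for both it and APC stain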
Large screens that a line does not name were inactive (follow-up assays come after a bar, where shown).

Cc1ccc(C(C(=O)NC2CCCCC2)N(C(=O)Cc2c[nH]c3ccccc23)c2ccccc2)o1 (stereo not given)	Myeloid diff MLP active | Myeloid diff CP1 inactive | GFP autofluor inactive
COc1ccc([C@H]2C[C@H](O)[C@@H](n3cc(COC(=O)c4ccccc4)nn3)CN2C(=O)C2CCCCC2)cc1	none (no result: TPT1 inhibitor)
CC(=O)NCCN=C(C)c1sc2ccccc2c1O	none
Cc1ccc([C@H]2C[C@H](n3cc(C4CC4)nn3)[C@@H](O)CN2Cc2cccs2)cc1	none (no result: TPT1 inhibitor) | Myeloid diff CP1 inactive | GFP autofluor inactive
O=C(O)/C(=C\c1cccc(OCc2ccccc2)c1)c1ccc(F)cc1	none
CC(=O)Nc1ccc(N(C(=O)Cc2c[nH]c3ccccc23)C(C(=O)NC2CCCCC2)c2ccco2)cc1 (stereo not given)	none
O=C1C2C3C=CC(CC3)C2C(=O)N1/N=C/c1ccc(O)cc1 (stereo not given)	none
COc1ccc(CNC(=O)CN(C(=O)c2csnn2)c2ccc3c(c2)OCCO3)cc1	none
CCN1C(=O)/C(=C/C=C2\C=CN(CC)c3ccccc32)SC1=S	none
O=C(COC(=O)/C=C/c1ccccc1)NCCc1ccc(F)cc1	none (no result: TPT1 inhibitor)
O=C(NC1(C(F)(F)F)NC(=O)N(Cc2ccco2)C1=O)c1cccnc1 (stereo not given)	Myeloid diff MLP active | Myeloid diff CP1 inactive | GFP autofluor inactive
O=C(CN1C(=O)C2C3C=CC(C3)C2C1=O)N1CCc2ccccc2C1 (stereo not given)	none
CC(C)C(=O)N(Nc1nc2ccccc2s1)C(=O)C(C)C	Myeloid diff MLP active | Myeloid diff CP1 inactive | GFP autofluor inactive
CCOc1ccc2nc(N3C(=O)C(O)=C(C(=O)c4ccco4)C3c3ccco3)sc2c1 (stereo not given)	none (no result: TPT1 inhibitor)
Nc1cccc(C#Cc2ccc3c(c2)C(=O)/C(=C/c2ccsc2)O3)c1	none (no result: TPT1 inhibitor) | Myeloid diff CP1 inactive | GFP autofluor inactive
CC(=O)[C@@H]1[C@@H]2C(=O)N(C3CCCCC3)C(=O)[C@@H]2C2c3ccccc3C=CN21 (stereo not given in full)	none (no result: Myeloid diff MLP, Rpn11 inh, HNF4A DNA FP)
COc1ccccc1CC1(C)NC(=O)N(CC(=O)N2CC(C)OC(C)C2)C1=O (stereo not given)	none | Myeloid diff CP1 inactive | GFP autofluor inactive
Cc1cc(=O)c2c([nH]1)c(C)cc1[nH]c(C)c(C)c12	none (no result: TPT1 inhibitor) | Myeloid diff CP1 inactive | GFP autofluor inactive
NNc1nc2cccnc2n(CCNc2ncc(C(F)(F)F)cc2Cl)c1=O	none | Myeloid diff CP1 inactive | GFP autofluor inactive
N#Cc1cc(C#N)c(N2CCN(c3ccccn3)CC2)nc1N	Myeloid diff MLP active | Myeloid diff CP1 inactive | GFP autofluor inactive
Cc1ccc(OCC(=O)NC(=S)Nc2ccc(Br)cn2)cc1	none
O=C1c2cccc3c(N4CCCCC4)ccc(c23)C(=O)N1c1ccccn1	none
Cc1ccc(NC2CCCN(C(=O)CCCN3CCCCC3=O)C2)cc1C (stereo not given)	none
COc1cc(S(=O)(=O)N2CCN(C(=O)c3cccs3)CC2)ccc1NC(C)=O	none (no result: TPT1 inhibitor)
COc1ccc(C2=NOC(Cn3nc(-c4ccccc4)cc3C(=O)NCc3cccs3)C2)cc1 (stereo not given)	none (no result: TPT1 inhibitor) | Myeloid diff CP1 inactive | GFP autofluor inactive
O=c1oc2ccc(Cl)cc2nc1/C=C(\O)c1ccco1	Myeloid diff MLP active | Myeloid diff CP1 inactive | GFP autofluor inactive
COC(=O)c1ccccc1NC(=O)C1CCC(=O)N1S(=O)(=O)c1ccc(C)cc1 (stereo not given)	none | Myeloid diff CP1 inactive | GFP autofluor inactive
O=C(O)c1ccccc1Nc1ccccc1C(=O)O	none
CCn1nc(C(=O)OCC(=O)Nc2nc(-c3ccc(OC)cc3)cs2)c2ccccc2c1=O	Myeloid diff MLP active | Myeloid diff CP1 inactive | GFP autofluor inactive
CC(C)CC(=O)NC(NC(=S)Nc1ccccc1)C(Cl)(Cl)Cl (stereo not given)	none | Myeloid diff CP1 inactive | GFP autofluor inactive
CCOc1ccc(N(CC(=O)Nc2ccc(C)cc2)S(=O)(=O)c2c(C)noc2C)cc1	Myeloid diff MLP active | Myeloid diff CP1 inactive | GFP autofluor inactive
O=C(COC(=O)c1ccc(NS(=O)(=O)c2cccs2)cc1O)NCc1ccccc1	none | Myeloid diff CP1 inactive | GFP autofluor inactive
CCN(CC)C(=O)CN1C(=O)C(=O)c2ccccc21	none | Myeloid diff CP1 inactive | GFP autofluor inactive
Oc1ccc(N2CCN(c3nnnn3-c3ccccc3)CC2)cc1	Myeloid diff MLP active | Myeloid diff CP1 inactive | GFP autofluor inactive
Cc1ccc(NC2=NCCCCC2)cc1C	Myeloid diff MLP active | Myeloid diff CP1 inactive | GFP autofluor inactive
C/C(=C1/SC(N2CCCC2)=NC1=O)c1ccc(Br)cc1	Myeloid diff MLP active | Myeloid diff CP1 active | GFP autofluor inactive
O=C(N/C(=C\c1cccc(Br)c1)C(=O)N1CCOCC1)c1ccco1	none
O=C(NCc1cccnc1)C(C(=O)c1ccc(F)cc1)n1ccccc1=O (stereo not given)	none
CC1(C)Cc2nc3sc4c(OCc5ccccc5)ncnc4c3cc2CO1	none
O=C(CCc1nc(-c2ccccc2F)no1)NC1CCN(Cc2ccccc2)CC1	none | Myeloid diff CP1 inactive | GFP autofluor inactive
CCOC(=O)N1CCC(NC(=O)c2cc(C(=O)NCC(OC)OC)ccc2CO)CC1	none
CC(C)(C)OC(=O)C(Oc1ccccc1[N+](=O)[O-])C(=O)OC(C)(C)C	none (no result: TPT1 inhibitor, Rpn11 inh)
COc1ccc(-n2c(N)c(C(=O)NCC3CCCO3)c3nc4ccccc4nc32)c(OC)c1 (stereo not given)	none
COc1ccccc1Cc1c(-c2ccccc2)nc2ccc(Br)cn12	none (not shown: TPT1 inhibitor, Rpn11 inh)
CC[C@]12c3[nH]c4cc(-c5ccco5)ccc4c3CCN1C(=O)[C@@H](CC(=O)NCc1ccc(OC)c(OC)c1)C[C@@H]2C(=O)N1CCN(C(=O)C2CC2)CC1	none (no result: TPT1 inhibitor)
CCN(CC(=O)NC1CCS(=O)(=O)C1)S(=O)(=O)c1ccc(C)cc1C (stereo not given)	none
O=C1OC(c2ccccc2)=CC1=Cc1ccccc1O	none (no result: TPT1 inhibitor)
CCNC(=S)N(CCc1c(C)[nH]c2ccccc12)Cc1cc(OC)c(OC)c(OC)c1	none | Myeloid diff CP1 inactive | GFP autofluor inactive
CN(Cc1ccccc1)C(=O)c1cnc(Cc2c[nH]c3ccccc23)c(I)c1	none (no result: TPT1 inhibitor)
N#Cc1c(NC(=O)CCn2cnc3ccccc3c2=O)oc(-c2ccccc2)c1-c1ccccc1	none | Myeloid diff CP1 inactive | GFP autofluor inactive
CCOc1ccccc1-n1c(SCC(N)=O)nnc1-c1ccccc1	none | Myeloid diff CP1 inactive | GFP autofluor inactive
Nc1nnc(C(c2ccccc2)c2ccccc2)s1	none
COc1ccc(-c2sc(C(=O)c3ccc(Cl)cc3Cl)cc2CC(=O)O)cc1	Myeloid diff MLP active | Myeloid diff CP1 inactive | GFP autofluor inactive
CSCC[C@H](NC(=O)C1CCN(S(=O)(=O)c2ccc(C)cc2C)CC1)c1nc2ccccc2[nH]1	none (no result: TPT1 inhibitor)
CC(C(=O)NN)n1nnc(N2CCOCC2)n1 (stereo not given)	none
